Assay results: PubChem BioAssay AID1794844 (National Center for Advancing Translational Sciences (NCATS), 2023)
Out of some 2,800 compounds screened, fewer than 10 were called active. Roughly 7% stayed inconclusive and do not appear here. Calls come from the whole dose curve; as a rule, active = well fitted inhibition curve with a large enough effect; inconclusive = small, poorly fitted or top-dose-only effect; inactive = no such curve, though single readings can be large or run the other way. Only a sample is shown.

biological target: Metallo-beta-lactamase type 2 (Klebsiella pneumoniae) (UniProt C7C422); experiment: qHTS to identify inhibitors of the New Delhi Metallo-beta-lactamase (NDM): Nitrocefin screen against the machine-based learning selections.; for activity, negative = inhibition: % of control where 0% means no effect; settings: NDM-1 enzyme, nitrocefin hydrolysis, absorbance 485 nm; series mostly up to 38.4 µM; activity, negative = inhibition: at the top concentration
Description: Assay Submitter (PI): James Inglese Ph.D., Patricia Dranchak Ph.D., Mahesh Aitha Ph.D. Assay Development and Screening Technology Laboratory (ADST) National Center for Advancing Translational Sciences (NCATS), Rockville, MD National Institute of Health (NIH), Bethesda, Maryland The metallo-beta-lactamases (MBL) are a main antibiotic resistance mechanism evolved by bacteria. There is an urgent clinical need for MBL inhibitors to mitigate this growing threat. To support a machine-based learning study, qHTS has been used to experimentally test inhibitors identified by prediction tools.
PROTOCOL TABLE (as described by Inglese et al., 2007) SEQUENCE No. (e.g., 1, 2, 3, etc.); […] (e.g., enzyme, Incubation, Reagent, etc.); VALUE; DESCRIPTION Primary Screen 1; NDM-1; 4 uL of 3 nM enzyme [2 nM final] in 50 mM HEPES (pH 7.0), 1 uM […], 0.01% Tween20; Use BioRaptr to dispense into two sets of Aurora black, clear bottom high base 1536-well plates 2; Compounds; 23 nL; Use Pin Tool (Wako) to transfer DMSO control and library compounds in DMSO 3; Incubate; >30 min 4a; Reagent; 2 uL of 50 uM nitrocefin [16.7 uM final] to one set of assay plates 4b; Reagent; 2 uL of 150 uM meropenem [50 uM final] to second set of assay plates 5a; Incubate; 15 min 5b; Incubate; 30 min 6a; Detector; Absorbance at 485 nm (bandwidth = 5 nm, 25 flashes/well) on Tecan Infinity 6b; Detector; Absorbance at 300 nm (bandwidth = 5 nm, 25 flashes/well) on Tecan Infinity NOTES (numbers refer to sequence above) 1; Column 1 of each plate received assay buffer without enzyme and columns 2-48 received enzyme for a final assay concentration of 2 nM. 2; Control plate contained DMSO in columns 1, 2, 3, and 4. 3; Compound interaction with enzyme. 4; Nitrocefin and meropenem substrates were prepared in the same assay buffer as step 1 for a final assay concentration of 16.7 uM and 50 uM, respectively, and added to all wells across respective sets of assay plates. 5; Default reader settings were applied for absorbance read at 485 nm (nitrocefin) or 300 nm (meropenem), bandwidth = 5 nm, 25 flashes/well. References: Inglese J, Shamu CE, Guy RK. 2007. Reporting data from high-throughput screening of small-molecule libraries. Nat Chem Biol. doi:10.1038/nchembio0807-438 Yasgar A, Shinn P, Jadhav A, Auld D, Michael S, Zheng W, Austin CP, Inglese J, Simeonov A. 2008. Compound Management for Quantitative High-Throughput Screening. J Lab Autom 13:79 - 89. doi:10.1016/j.jala.2007.12.004
Potency is the fitted concentration of half-maximal effect.

Metallo-beta-lactamase type 2 (Klebsiella pneumoniae), sequence (C7C422 whole entry, looked up): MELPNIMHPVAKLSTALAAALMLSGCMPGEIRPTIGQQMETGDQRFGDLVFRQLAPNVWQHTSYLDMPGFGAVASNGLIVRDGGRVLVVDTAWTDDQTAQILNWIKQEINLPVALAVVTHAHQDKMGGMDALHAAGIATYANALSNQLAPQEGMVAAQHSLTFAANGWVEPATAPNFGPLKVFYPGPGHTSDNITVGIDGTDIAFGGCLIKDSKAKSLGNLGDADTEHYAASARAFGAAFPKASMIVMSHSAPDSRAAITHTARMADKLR

Which “activity, negative = inhibition” value does the source give for CCN(CC)Cc1nc(C2(O)CCN(C)CC2)cs1 here?
The value was -1.47% [at 76.7 µM] (inactive).

O=C(Cc1c[nH]c2ncc(-c3ccccc3F)cc12)NCc1cccnc1 was tested. Which “activity, negative = inhibition” value did it give?
The value was 1.05% [at 57.5 µM] (inactive).

CN1CCOc2c(C(=O)NCCC(N)=O)cc(-c3ccccc3O)cc21 was tested. Which “activity, negative = inhibition” value did it give?
The value was -0.0482% [at 57.5 µM] (inactive).

COc1ccccc1C(O)c1nc(Nc2ccc(C(C)C)cc2)n[nH]1 (stereo not drawn) was tested. Which “activity, negative = inhibition” value did it give?
The value was 7.45% [at 57.5 µM] (inactive).

How did the “activity, negative = inhibition” value turn out when COCCNS(=O)(=O)c1cc(C(=O)O)cc(-c2ccc(OC)c(F)c2)c1 was run?
The value was -0.8% (inactive).

With C[C@@H](c1ccccc1)N1C(=O)[C@@H]2CN(C(=O)c3ccc(N(C)C)cc3)CCN2C1=O as the molecule, how does the “activity, negative = inhibition” value read?
Its value is 2.81% [at 57.5 µM] (inactive).

With O=C(NC1CC(=O)N(CCc2cccc(Cl)c2)C1)c1ccsc1 (stereo not drawn) as the molecule, how does the “activity, negative = inhibition” value read?
Its value is 1.1% (inactive).

For CC[C@H]1CN(C(=O)NC(C)C)CC[C@H]1CC(=O)N(C)CCC#N, which “activity, negative = inhibition” value is on record?
Its value is -12.7% [at 57.5 µM] (inactive).

Cc1c(CN2C[C@@H](COc3ccccc3)[C@H](C(N)=O)C2)cnn1C was tested. Which “activity, negative = inhibition” value did it give?
The value was 2.24% (inactive).

With c1cncc(CNc2cc(-c3cnc4ccccc4n3)c3cc[nH]c3n2)c1 as the molecule, how does the “activity, negative = inhibition” value read?
Its value is 11.1% (inactive).

For COC(=O)c1ccccc1NC(=O)Cn1cccc1-c1nc(-c2ccccc2)no1, which “activity, negative = inhibition” value is on record?
The value was 11.4% (inactive).

Cc1ccc(C(=O)NC2CCN(c3ccc(F)cc3)C2=O)s1 (stereo not drawn) was tested. Which “activity, negative = inhibition” value did it give?
Its value is -2.33% (inactive).

How did the “activity, negative = inhibition” value turn out when O=C(c1ccccc1)N1CCN2C(=O)N(Cc3ccccc3)C(=O)[C@H]2C1 was run?
The value was -2.63% [at 57.5 µM] (inactive).

O=C(c1ccccc1Cl)N1CCCC(c2nn(-c3ccccc3)c(=O)[nH]2)C1 (stereo not drawn) was tested. Which “activity, negative = inhibition” value did it give?
The value was -3.71% (inactive).

How did the “activity, negative = inhibition” value turn out when OC(c1cccc(C(F)(F)F)c1)c1nc(Nc2ccc(F)cc2)n[nH]1 (stereo not drawn) was run?
Its value is 3.6% [at 57.5 µM] (inactive).

With Cn1ccc2c(C(=O)N[C@H](c3cccs3)C3CC(O)C3)cccc21 (stereo partly drawn) as the molecule, how does the “activity, negative = inhibition” value read?
Its value is -3.78% (inactive).

CC(C)C(=O)N[C@H]1[C@H](O)[C@H](O)C[C@@H]1c1cccnc1 was tested. Which “activity, negative = inhibition” value did it give?
Its value is 2.09% [at 76.7 µM] (inactive).

COc1nc(C)c(C(=O)N2CCC(c3[nH]ncc3-c3ccccc3)CC2)s1 was tested. Which “activity, negative = inhibition” value did it give?
Its value is 0.575% (inactive).

How did the “activity, negative = inhibition” value turn out when NC(=O)CCNC(=O)C1=C[C@@H](NC(=O)c2cccs2)[C@@H](O)[C@H](O)C1 was run?
Its value is 10.8% [at 57.5 µM] (inactive).

How did the “activity, negative = inhibition” value turn out when O=c1c2nc(NCc3cccs3)ccc2ncn1Cc1ccccc1 was run?
The value was 0.467% [at 57.5 µM] (inactive).

O=C(CCCc1ccccc1)N[C@@H]1CN(c2ccncn2)C[C@H]1CO was tested. Which “activity, negative = inhibition” value did it give?
Its value is -4.2% (inactive).

How did the “activity, negative = inhibition” value turn out when CCCNC(=O)NC[C@H]1O[C@@H]2C[C@@H](CC(=O)N3CCC(F)(F)C3)O[C@@H]2[C@@H]1O was run?
The value was 3.53% [at 57.5 µM] (inactive).

With c1cncc(-c2cnc([C@@H]3COCCN3Cc3ncc[nH]3)[nH]2)c1 as the molecule, how does the “activity, negative = inhibition” value read?
The value was -25.1% [at 57.5 µM] (inactive).

COCCNC(=O)[C@@H]1CCC[C@@H](NC(=O)C2CC2)CN(C)C(=O)C1 was tested. Which “activity, negative = inhibition” value did it give?
Its value is -4.15% [at 57.5 µM] (inactive).

Clc1cccc(-c2cnc([C@@H]3COCCN3Cc3cnc[nH]3)[nH]2)c1 was tested. Which Potency did it give?
Its Potency is 13.7 µM (active).

With Cc1ccc(C)c(-c2cc(C(=O)N3CCCC3c3nncn3C(C)C)[nH]n2)c1 (stereo not drawn) as the molecule, how does the “activity, negative = inhibition” value read?
Its value is 2.36% (inactive).

With CCOC(=O)C[C@@H]1C[C@@H](C(C)C)[C@H](CNC(=O)c2ccc(C#N)cc2)C=C1C as the molecule, how does the “activity, negative = inhibition” value read?
Its value is 0.154% [at 57.5 µM] (inactive).

For CCOCCn1nc(C)cc1C(=O)N1C[C@@H](C)[C@](O)(C2CC2)C1, which “activity, negative = inhibition” value is on record?
The value was -0.533% (inactive).

For O=C(c1ccoc1)N1CCCn2cc(-c3ccccc3)nc21, which “activity, negative = inhibition” value is on record?
Its value is 3.3% (inactive).

Which “activity, negative = inhibition” value does the source give for COC[C@H]1CCCN1C(=O)[C@@H](C)C1CC[C@@]2(C)CC[C@H](NC(=O)CC(C)(C)C)[C@@H](C)[C@@H]2[C@H]1O (stereo partly drawn) here?
Its value is -2.54% (inactive).

How did the “activity, negative = inhibition” value turn out when Cc1nc(CCC(=O)N2CCC(Cc3ccc(C(=O)O)cc3)C2)n[nH]1 (stereo not drawn) was run?
The value was 10.3% (inactive).

Which “activity, negative = inhibition” value does the source give for Cc1cccc(C)c1-c1nc(C(=O)NCCc2ccc(Cl)cc2)n2ccccc12 here?
The value was 2.12% (inactive).

With CC1(C)CN(C(=O)c2ccccc2Oc2ccccc2)CC1(C)O (stereo not drawn) as the molecule, how does the “activity, negative = inhibition” value read?
Its value is 1.27% (inactive).

With O=C1Nc2cc(Cl)ccc2C(=O)N2CCN(C(=O)c3ccccc3)C[C@H]12 as the molecule, how does the “activity, negative = inhibition” value read?
The value was -14.3% [at 57.5 µM] (inactive).

With N#Cc1cccc(CN2CCOC[C@H]2c2ncc(-c3ccccc3)[nH]2)c1 as the molecule, how does the “activity, negative = inhibition” value read?
The value was 1.13% [at 57.5 µM] (inactive).

Which “activity, negative = inhibition” value does the source give for CCc1ncc(C(=O)N2CCN(c3ccc(Cl)c(Cl)c3)CC2)cn1 here?
The value was -4.54% (inactive).

Cc1ccc(NC(=O)N[C@@H]2C=C(C(=O)N[C@H](CC(C)C)C(N)=O)C[C@@H](O)[C@@H]2O)cc1 was tested. Which “activity, negative = inhibition” value did it give?
Its value is 2.2% [at 57.5 µM] (inactive).

COCCNC(=O)C[C@@H]1O[C@H](CNC(=O)c2cccc(F)c2)[C@@H](O)[C@H]1O was tested. Which “activity, negative = inhibition” value did it give?
Its value is -2.43% [at 57.5 µM] (inactive).

How did the “activity, negative = inhibition” value turn out when CN1C(=O)CC(C(=O)O)C12CCN(C(=O)CCc1cccnc1)CC2 (stereo not drawn) was run?
Its value is 8.54% (inactive).

For CCNC(=O)O[C@@H]1CO[C@H]2[C@@H]1OC[C@@H]2NC(=S)Nc1ccc(N(C)C)cc1, which “activity, negative = inhibition” value is on record?
The value was 0.306% [at 57.5 µM] (inactive).

CC(C)Cc1cc(C(=O)N2C[C@H](C3CC3)[C@@H](N)C2)n(C)n1 was tested. Which “activity, negative = inhibition” value did it give?
The value was -2.3% (inactive).

Which “activity, negative = inhibition” value does the source give for Cc1nnc(-c2cc(N3CCN(c4ccccn4)CC3)ccn2)n1C1CCCCC1 here?
The value was -1.57% [at 57.5 µM] (inactive).

Which “activity, negative = inhibition” value does the source give for O=C(c1ccc(Cn2cnnn2)cc1)N1CCC2(CC1)[C@H](O)C[C@@H]2OCCO here?
The value was -2.43% (inactive).

With CNC(=O)C1(N2CCC[C@H]2C(=O)N2CCCC2)COC1 as the molecule, how does the “activity, negative = inhibition” value read?
Its value is 11.1% [at 76.7 µM] (inactive).

How did the “activity, negative = inhibition” value turn out when COc1ccc(OC)c(CNC(=O)CC2CCOCC2)c1 was run?
The value was -2.81% (inactive).

Which “activity, negative = inhibition” value does the source give for O=C(O)c1cccc(-c2n[nH]c3c2CC(=O)N(c2ccccc2)C3)c1 here?
Its value is -14.2% [at 57.5 µM] (inactive).

With CCO[C@H]1C[C@@H](O)C12CCN(C(=O)c1cc(S(N)(=O)=O)ccc1F)CC2 as the molecule, how does the “activity, negative = inhibition” value read?
The value was 1.64% (inactive).

For COc1cccc(-c2cccc(CCOc3cnc4c(ccn4CC(=O)O)c3)c2)c1, which “activity, negative = inhibition” value is on record?
The value was -1.17% [at 57.5 µM] (inactive).
